The record followed here is PubChem BioAssay (Tox21).

A short description of test [1]: qHTS assay to identify small molecule agonists of the estrogen receptor alpha (ER-alpha) signaling pathway in the presence of an antagonist - cell viability counter screen (AID 1259386).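 Also: cells exposed to compounds for 22 h at 37 °C before the viability read; nearly all actives have a fitted effect of over 30% in size.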 Also: potency is read from the fitted curve at half-maximal effect. A digest of the protocol:
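Using estrogen-depleted VM7Luc4E2 cells, the 15-concentration compound series was applied together with 10.0nM ICI-182,780 and incubated 22hr at 37C/5% CO2. Cell viability was then scored by CellTiter-Fluor.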
(In general: qHTS replaces the single test concentration by a dilution series.)

For test [2], the target named is Progesterone receptor (Homo sapiens) (UniProt P06401). Briefly: qHTS assay to identify small molecule agonists of the progesterone receptor (PR) signaling pathway (AID 1346784; calls by dose curve; also: nearly all actives have a fitted effect of over 30% in size). In a few lines:
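Using charcoal-stripped serum (2%) to limit endogenous steroids, PR-UAS-bla HEK 293T cells received compounds for 16 hr at 37C after 6 hr plating; beta-lactamase FRET fluorescence was recorded following 2 hr substrate loading at room temperature.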

Test [3] shares this target. Briefly: qHTS assay to identify small molecule antagonists of the progesterone receptor (PR) signaling pathway (AID 1346795; active = well fitted inhibition curve with a large enough effect in the signal ratio in the repeat runs, not every such curve was filed as active; the % refers to the signal ratio; also: potency is read from the fitted curve at half-maximal effect). In a few lines: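 Inhibition of R5020-induced (1 nM final) beta-lactamase reporter signal in PR-UAS-bla HEK293T cells was scored by FRET fluorescence after overnight (16 hr) compound treatment.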
The nature of test [4]: qHTS assay to identify small molecule antagonists of the TGF-beta/Smad signaling pathway - cell viability counter screen (AID 1346824). Also: nearly all actives have a fitted effect of over 50% in size. Also: potency is read from the fitted curve at half-maximal effect. A digest of the protocol:
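Cytotoxicity counter-screen run in the same wells as the beta-lactamase Smad reporter read: CellTiter-Glo luminescence after 30 min at room temperature. HEK 293T SBE-bla cells had 5 hr compound exposure at 37 C with TGF-beta1 (0.25 ng/mL stock).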

Test [5] in a line: qHTS assay to identify small molecule agonists of the TGF-beta/Smad signaling pathway (AID 1346859; active = well fitted activation curve with a large enough effect in the signal ratio in the repeat runs, not every such curve was filed as active; the % refers to the signal ratio; also: series mostly up to about 77 µM). In a few lines: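 Stable Smad binding element-beta-lactamase HEK 293T cells; 5 hr compound exposure at 37 C under 5% CO2; 2 hr room-temperature substrate step; fluorescence excited at 405 nm, collected at 460 nm and 530 nm.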
In test [6] the target is Thyrotropin-releasing hormone receptor (Homo sapiens) (UniProt P34981). Briefly: qHTS assay to identify small molecule antagonists of the thyrotropin-releasing hormone receptor (TRHR) signaling pathway (AID 1346877; active = well fitted inhibition curve with a large enough effect in the repeat runs, not every such curve was filed as active; also: series mostly up to about 51 µM). A digest of the protocol: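 Calcium signal in dye-loaded TRHR/HEK293 cells; compounds added 5 min before TRH (1 nM final); fluorescence monitored 3 min at 1 s steps.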

Test [7] has the same target. Briefly: qHTS assay to identify small molecule agonists of the thyrotropin-releasing hormone receptor (TRHR) signaling pathway (AID 1346891; calls by dose curve;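 also: HEK293 cells expressing TRHR with calcium dye readout; series mostly up to about 58 µM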). A digest of the protocol:
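In 1536-format, 1500 TRHR-Hek293 cells per well grew 18 h, took up calcium dye for 2 h at 37 °C, received compound, and were read kinetically; 15-point titrations, triplicates.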

Test [8] can be described thus: qHTS assay to identify small molecule antagonists of the progesterone receptor (PR) signaling pathway - cell viability counter screen (AID 1346798). Also: nearly all actives have a fitted effect of over 50% in size. Also: potency is read from the fitted curve at half-maximal effect. A digest of the protocol: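 ATP content as viability readout: CellTiter-Glo luminescence, 30 min room temperature, in PR-UAS-bla HEK293T cells after 16 hr compound/R5020 treatment at 37C and 5% CO2.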
Test [9] is described as follows: qHTS assay to identify small molecule agonists of the TGF-beta/Smad signaling pathway - cell viability counter screen (AID 1346829). Also: nearly all actives have a fitted effect of over 45% in size. Also: potency is read from the fitted curve at half-maximal effect. A digest of the protocol:
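Same-well cytotoxicity: CellTiter-Glo added after the 2 hr room-temperature beta-lactamase substrate step, luminescence measured 30 min later; cells had 5 hr of compound at 37 C.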

A short description of test [10]: qHTS assay to identify small molecule agonists of the progesterone receptor (PR) signaling pathway - cell viability counter screen (AID 1346799; calls by dose curve; also: nearly all actives have a fitted effect of over 45% in size; also: potency is read from the fitted curve at half-maximal effect). A digest of the protocol: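 Cytotoxicity in PR-bla HEK293T cells: 16 h compound, 37C; CellTiter-Glo added post-FRET read; luminescence after 30 min RT.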

Several values for one entry are separate records, joined by “and”; a condition that tells them apart may be missing. Equal values may be shown once. Records with an inconclusive call do not appear. Activity calls are given as the source filed them. Unless noted, calls follow the shape of the dose curve; as a rule, active = well fitted curve in the direction sought with a large enough effect in the repeat runs; inconclusive = weak or mixed curves; inactive = no such curve, though single readings can be large; an effect the other way counts as inactive or inconclusive.

Progesterone receptor (Homo sapiens), sequence (P06401 whole entry, looked up): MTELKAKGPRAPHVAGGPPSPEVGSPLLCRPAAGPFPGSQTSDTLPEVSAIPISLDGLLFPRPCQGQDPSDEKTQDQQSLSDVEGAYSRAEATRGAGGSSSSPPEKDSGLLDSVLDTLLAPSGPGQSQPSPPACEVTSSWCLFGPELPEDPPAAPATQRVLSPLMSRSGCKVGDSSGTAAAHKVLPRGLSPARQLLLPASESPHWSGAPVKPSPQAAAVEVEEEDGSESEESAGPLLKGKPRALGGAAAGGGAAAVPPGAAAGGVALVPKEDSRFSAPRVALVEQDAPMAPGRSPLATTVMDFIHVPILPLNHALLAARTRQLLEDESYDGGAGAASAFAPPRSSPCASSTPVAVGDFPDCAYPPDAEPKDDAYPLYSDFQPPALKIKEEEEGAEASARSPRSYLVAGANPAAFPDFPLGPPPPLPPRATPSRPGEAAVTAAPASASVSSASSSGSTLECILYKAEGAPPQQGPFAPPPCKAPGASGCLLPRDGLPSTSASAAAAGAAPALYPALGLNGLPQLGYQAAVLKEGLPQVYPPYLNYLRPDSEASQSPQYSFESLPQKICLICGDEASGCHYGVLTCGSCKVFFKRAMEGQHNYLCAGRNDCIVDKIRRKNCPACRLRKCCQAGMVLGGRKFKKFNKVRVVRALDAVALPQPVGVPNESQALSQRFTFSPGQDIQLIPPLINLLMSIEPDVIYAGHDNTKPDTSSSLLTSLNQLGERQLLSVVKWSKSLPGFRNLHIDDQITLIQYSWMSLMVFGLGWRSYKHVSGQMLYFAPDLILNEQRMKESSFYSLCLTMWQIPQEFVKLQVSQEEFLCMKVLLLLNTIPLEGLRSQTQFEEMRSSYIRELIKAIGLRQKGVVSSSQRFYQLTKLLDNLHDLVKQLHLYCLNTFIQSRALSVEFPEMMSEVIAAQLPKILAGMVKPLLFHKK
Thyrotropin-releasing hormone receptor (Homo sapiens), sequence (P34981 whole entry, looked up): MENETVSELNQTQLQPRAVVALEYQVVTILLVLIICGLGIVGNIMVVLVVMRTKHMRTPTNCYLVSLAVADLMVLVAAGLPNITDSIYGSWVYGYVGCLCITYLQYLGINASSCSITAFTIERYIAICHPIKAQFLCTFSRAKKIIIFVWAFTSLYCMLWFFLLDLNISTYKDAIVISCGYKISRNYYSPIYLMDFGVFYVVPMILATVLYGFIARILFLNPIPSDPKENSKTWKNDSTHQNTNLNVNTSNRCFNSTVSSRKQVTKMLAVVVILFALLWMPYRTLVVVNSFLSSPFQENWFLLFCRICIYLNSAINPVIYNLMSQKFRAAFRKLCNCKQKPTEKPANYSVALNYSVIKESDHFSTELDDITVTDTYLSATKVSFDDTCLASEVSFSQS

On to `CCC(C)(C)C(=O)OC1=C(c2ccc(Cl)cc2Cl)C(=O)OC12CCCCC2`, for which the Potency result in test [1], in test [2], in test [3], in test [4], in test [6] and in test [7] was “inactive” in each case. Also, the molecule was classed as inactive in test [5].
In the case of `c1ccc2c(c1)OCC(C1=NCCN1)O2` (stereo not given), the Potency result in test [1], in [2], in [8], in test [4], in [9] and in test [6] was “inactive” in each case. Also, the Potency result in test [7] was “inactive”. Further, the Potency in test [3] is 21.1 µM (active). Besides, the outcome in [5] was inactive.
Regarding `COc1cccc(C(=O)CCN[C@@H](C)[C@H](O)c2ccccc2)c1`, the Potency result in test [1], in test [2], in [3], in test [4], in test [9] and in test [6] was “inactive” throughout. Further, in test [7], the Potency entry was “inactive”. Moreover, in test [5], the outcome was inactive.
As to `N#Cc1ccccc1Cl`, the Potency entry in test [1], in test [2], in [3], in [8], in test [4] and in test [6] was “inactive” throughout. In test [7], the Potency entry is “inactive”. In addition, in test [5], the result was inactive.
With `CCCCCCCCCCCCCCCCCCn1cc[n+](C)c1`, the Potency in test [1] was 60.8 µM (active); in [3], 54.2 µM (active); in [10], 30.5 µM (active); in [4] it was 21.7 µM (active). Moreover, the Potency entry in [2] and in test [7] was “inactive” throughout.
With `O=C(NC(=O)c1c(F)cccc1F)Nc1cc(Cl)c(OC(F)(F)C(F)F)c(Cl)c1`, the Potency entry in [1], in test [2], in test [3], in test [8], in [4] and in test [9] was “inactive” throughout. The Potency result in test [6] and in [7] was “inactive” each time. Besides, the call in test [5] was inactive.
Take `BrC(Br)C(Br)(Br)Br`: the Potency entry in test [1], in test [2], in test [3], in [8], in test [4] and in [9] was “inactive” throughout. Moreover, the Potency result in [7] was “inactive”.
With `CC(C)N1C(=O)N(c2ccccc2)CSC1=NC(C)(C)C`, the Potency entry in test [1], in test [2], in [4], in test [9], in test [6] and in [7] was “inactive” throughout. For the same molecule, in [3], the Potency was 17.2 µM (active). The molecule was called inactive in [5].
Consider `CC(C)(COCC1CO1)COCC1CO1` (stereo not given), for which the Potency entry in test [1], in test [2], in test [3], in test [8], in test [4] and in test [9] was “inactive” throughout. Moreover, the Potency entry in test [7] is “inactive”. Further, the result in test [5] was inactive.
For the molecule `NC(=O)c1ccc(N)nc1`, the Potency entry in test [1], in [2], in test [3], in test [4] and in [7] was “inactive” throughout. Also, in [8], the Potency was 17.2 µM (active). Further, the outcome in test [5] was inactive.
`C=CC(=O)N(C)C`: the Potency entry in test [1], in [2], in test [3], in test [8], in [4] and in test [9] was “inactive” in each case. Also, the Potency entry in test [6] and in [7] was “inactive” in each case.
For the molecule `CC(C)CBr`, the Potency entry in [1], in [2], in test [3], in test [8], in test [4] and in test [6] was “inactive” in each case. For the same molecule, the Potency result in test [7] was “inactive”. Further, in test [5], the call was inactive.
Turning to `CSCCCN=C=S`, the Potency result in [1], in test [2], in [3], in test [8], in test [4] and in test [9] was “inactive” in each case. In addition, the Potency entry in test [7] is “inactive”. In addition, in [5], the call was inactive.
Turning to `CCOP(=S)(OCC)SCS(=O)(=O)CC`, the Potency entry in [1], in test [2], in test [3], in test [8], in test [9] and in [6] was “inactive” throughout. Besides, the Potency entry in test [7] was “inactive”. In addition, the outcome in [5] was inactive.
`CCC(C)c1cc([N+](=O)[O-])cc([N+](=O)[O-])c1OC(=O)C=C(C)C` (stereo not given): the Potency was 54.5 µM (active) in test [1] and 12.2 µM (active) in test [3]. In addition, the Potency entry in [2], in test [4], in test [9], in test [6] and in test [7] was “inactive” throughout.
Take `COc1ccc(N)cc1N`: the Potency in test [1] was 63.1 µM (active); in [4] it was 7.14 µM (active) and 21 µM (active); in [9] it was 7.14 µM (active) and 11.8 µM (active). In addition, the Potency entry in [2], in [3], in [8] and in test [7] was “inactive” in each case.
As for `N#CCCSCCC#N`, the Potency entry in [1], in [2], in test [3], in [8], in test [4] and in [9] was “inactive” throughout. Besides, the Potency result in [7] is “inactive”. Further, the result in [5] was inactive.
For the molecule `ClC1=C(Cl)[C@]2(Cl)[C@@H]3[C@@H](Cl)[C@@H](Cl)C[C@@H]3[C@@]1(Cl)C2(Cl)Cl`, the Potency entry in test [1], in test [2], in [3], in test [8], in test [4] and in test [9] was “inactive” each time. Also, the Potency entry in [6] and in test [7] was “inactive” each time. Further, in test [5], the result was inactive.
Take `N#CNC#N`: the Potency entry in test [1], in [2], in test [8], in test [10], in test [4] and in [9] was “inactive” throughout. Also, the Potency entry in test [6] and in test [7] was “inactive” throughout.
Regarding `CCCCCCCCCCBr`, the Potency entry in test [1], in test [2], in test [3], in test [8], in test [6] and in test [7] was “inactive” throughout. In addition, in [5], the outcome was inactive.
Take `Cc1cc(N=Nc2ccccc2C)ccc1N`: the Potency in [1] was 27.3 µM (active); in [3], 12.2 µM (active). In addition, the Potency entry in test [2], in test [8], in [4], in [9], in test [6] and in test [7] was “inactive” each time. The outcome in [5] was inactive.
Regarding `CCCN(CC)CC1COC2(CCC(C(C)(C)C)CC2)O1` (stereo not given), the Potency result in test [1], in test [2], in [3], in [4] and in test [9] was “inactive” throughout.
For `CC(C)(C)c1cc([N+](=O)[O-])cc(C(C)(C)C)c1O`, the Potency in [1] was 8.63 µM (active); in test [3], 30.6 µM (active). Besides, the Potency entry in test [2], in test [6] and in [7] was “inactive” throughout.
With `CCOP(=S)(OCC)SCS(=O)(=O)C(C)(C)C`, the Potency entry in [1], in test [2], in test [4], in [9], in test [6] and in test [7] was “inactive” throughout. In addition, the Potency in test [3] is 68.6 µM (active). In addition, in test [5], the molecule was classed as inactive.
For `O=[N+]([O-])c1ccc(Oc2ccc(C(F)(F)F)cc2[N+](=O)[O-])cc1`, the Potency result in test [1], in [2], in test [4] and in test [7] was “inactive” in each case. In addition, the Potency in test [3] is 7.7 µM (active). Also, in test [5], the molecule was classed as inactive.
Regarding `COc1ccc([N+](=O)[O-])cc1O`, the Potency entry in test [1], in test [2], in test [3], in test [10], in test [4] and in [9] was “inactive” in each case. Also, the Potency result in test [6] and in [7] was “inactive” each time. Besides, in [5], the call was inactive.
In the case of `Fc1cccc(Cl)c1CCl`, the Potency result in test [1], in test [2], in test [3], in test [8], in test [4] and in test [9] was “inactive” in each case. The Potency entry in test [7] was “inactive”. Moreover, the molecule was classed as inactive in test [5].
Turning to `O=C(CCl)Nc1ccccc1`, the Potency in test [1] was 68.6 µM (active); in [8], 19.3 µM (active). Besides, the Potency entry in test [2], in test [10], in [4], in test [9] and in test [7] was “inactive” throughout. The result in [5] was inactive.
In the case of `COC[C@H](C)N(C(=O)CCl)c1c(C)csc1C`, the Potency entry in test [1], in [2], in test [3], in test [8], in test [4] and in [6] was “inactive” in each case. Further, in test [7], the Potency result is “inactive”.
Consider `CC(=[OH+])/C=C(/C)[O-].CC(=[OH+])/C=C(\C)[O-].CC(=[OH+])/C=C(\C)[O-].[Al]`, for which the Potency entry in [1], in test [2], in [8], in test [10], in test [4] and in [9] was “inactive” each time. Besides, the molecule was classed as inactive in test [5].
Consider `Cc1cc(SCc2sc(-c3ccc(C(F)(F)F)c(F)c3)nc2C)ccc1OCC(=O)O`, for which the Potency entry in [1], in test [2], in test [4], in test [9], in test [6] and in test [7] was “inactive” throughout. The Potency in test [3] was 17.2 µM (active); in test [8], 19.3 µM (active).
